The campaign covered roughly 2,400 compounds. About 750 (31%) were called active. The list shows a part of the results. A number with no mark means an inactive call.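 Rule for the calls: active = median signal gain over dofetilide-blocked control wells reaching their mean plus 3 SD, so readout 1 at least 0; inactive = the rest.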
Each molecule was assayed against Voltage-gated inwardly rectifying potassium channel KCNH2 (Homo sapiens) (UniProt Q12809) (assay: hERG protection against dofetilide inhibition, confirmation, cell-based, thallium flux, duplicate retest, dofetilide IC70 (AID 1835)). Settings: hERG cell line, FluxOR thallium flux, dofetilide-blocked; at 10 µM; stronger effect = higher value.
Sequence of Voltage-gated inwardly rectifying potassium channel KCNH2 (Homo sapiens) (Q12809 whole entry, looked up): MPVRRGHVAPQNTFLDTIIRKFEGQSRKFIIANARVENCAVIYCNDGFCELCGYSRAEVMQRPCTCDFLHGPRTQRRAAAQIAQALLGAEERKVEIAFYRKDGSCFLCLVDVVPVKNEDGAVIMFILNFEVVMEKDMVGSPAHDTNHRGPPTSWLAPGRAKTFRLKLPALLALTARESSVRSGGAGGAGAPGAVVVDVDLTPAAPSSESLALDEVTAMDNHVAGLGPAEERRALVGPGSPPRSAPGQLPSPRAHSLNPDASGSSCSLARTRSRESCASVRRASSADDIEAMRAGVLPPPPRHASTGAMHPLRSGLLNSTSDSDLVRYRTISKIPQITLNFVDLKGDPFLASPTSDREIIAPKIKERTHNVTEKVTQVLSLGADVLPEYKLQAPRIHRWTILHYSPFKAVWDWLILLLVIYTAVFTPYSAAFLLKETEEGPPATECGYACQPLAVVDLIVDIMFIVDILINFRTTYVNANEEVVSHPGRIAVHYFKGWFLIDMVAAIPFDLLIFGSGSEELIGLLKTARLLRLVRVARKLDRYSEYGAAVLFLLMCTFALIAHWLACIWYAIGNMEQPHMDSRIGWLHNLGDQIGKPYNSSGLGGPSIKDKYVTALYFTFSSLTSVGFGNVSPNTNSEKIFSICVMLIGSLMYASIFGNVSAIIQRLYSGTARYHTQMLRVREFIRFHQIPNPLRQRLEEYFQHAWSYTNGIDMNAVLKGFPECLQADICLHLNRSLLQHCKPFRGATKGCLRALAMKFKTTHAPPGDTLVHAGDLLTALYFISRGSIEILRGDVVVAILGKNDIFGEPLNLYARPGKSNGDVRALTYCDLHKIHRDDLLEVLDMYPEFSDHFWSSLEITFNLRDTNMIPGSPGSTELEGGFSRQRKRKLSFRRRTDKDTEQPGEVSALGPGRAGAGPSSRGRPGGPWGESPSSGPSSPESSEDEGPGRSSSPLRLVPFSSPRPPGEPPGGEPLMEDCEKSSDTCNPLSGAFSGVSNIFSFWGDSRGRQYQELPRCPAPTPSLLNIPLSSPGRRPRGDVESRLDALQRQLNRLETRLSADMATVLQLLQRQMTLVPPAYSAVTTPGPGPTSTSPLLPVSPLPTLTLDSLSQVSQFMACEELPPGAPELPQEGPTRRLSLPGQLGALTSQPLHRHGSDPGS
Molecule `COc1cc(OC)cc(C(=O)OCC(=O)N(C)c2ccccc2)c1` has an activity increase over dofetilide control, less the hit threshold of -9%. `Cc1cc(C(F)(F)F)n(-c2ccc(N)cc2)n1` showed an activity increase over dofetilide control, less the hit threshold of -5%. With `COc1ccc(-c2csc(NC(=S)NC(=O)c3cccs3)n2)cc1Br` the activity increase over dofetilide control, less the hit threshold was 6% (active). Molecule `CC(=O)c1ccc(N2CCN(C(=O)Cc3ccccc3)CC2)c(F)c1` has an activity increase over dofetilide control, less the hit threshold of -15%. Work on `CC(C)CC(=O)Nc1nc(=S)ss1` yielded an activity increase over dofetilide control, less the hit threshold of -11%. Molecule `C=CCn1c(SCC(=O)NCC2CCCO2)nnc1-c1ccccc1` (centres undefined) has an activity increase over dofetilide control, less the hit threshold of -1%. `COc1ccc(OC)c(S(=O)(=O)NCc2cn3cccc(C)c3n2)c1` was tested, and the activity increase over dofetilide control, less the hit threshold was -17%. In the case of `O=C(NC(=S)NCc1ccccc1)c1ccc(Br)o1`, the activity increase over dofetilide control, less the hit threshold is reported as 91% (active). In the case of `Fc1ccccc1-c1n[nH]c(=S)n1C1CC1`, the activity increase over dofetilide control, less the hit threshold is reported as -4%. `COc1ccc(-c2csc(NC(=S)NC(=O)c3ccco3)n2)cc1` was tested, and the activity increase over dofetilide control, less the hit threshold was 11% (active). With `CCCCOC(=O)c1ccc(NC(=S)NC(=O)c2c(Cl)cnn2C)cc1` the activity increase over dofetilide control, less the hit threshold was -11%. With `CN(Cc1ccccc1)C(=S)NC(=O)c1cccs1` the activity increase over dofetilide control, less the hit threshold was 10% (active). In the case of `CCCn1c(=S)[nH]c2sc3c(c2c1=O)CCCC3`, the activity increase over dofetilide control, less the hit threshold is reported as 76% (active). Work on `O=c1c2cc(Cl)ccc2[nH]c(=S)n1Cc1cccs1` yielded an activity increase over dofetilide control, less the hit threshold of -8%. In the case of `Cc1ccc(S(=O)(=O)Nc2ccc(O)c3ccccc23)c(C)c1`, the activity increase over dofetilide control, less the hit threshold is reported as 5% (active). Work on `CCOc1cc(N2CCOCC2)c(OCC)cc1NC(=O)Cc1ccccc1` yielded an activity increase over dofetilide control, less the hit threshold of -2%. Work on `O=c1c(-c2ccccc2)[n+]([O-])c2ccccc2n1O` yielded an activity increase over dofetilide control, less the hit threshold of -10%. `CCCCNC(=S)NC(=O)c1ccc([N+](=O)[O-])cc1` showed an activity increase over dofetilide control, less the hit threshold of -4%. With `COc1ccc(NC(=S)Nc2ccccn2)cc1` the activity increase over dofetilide control, less the hit threshold was -11%. `Cc1cccc(C(=O)NC(=S)N(C)C2CCCCC2)c1` was tested, and the activity increase over dofetilide control, less the hit threshold was 21% (active). With `CCCCOc1ccc(-c2c(C#N)c(N)[nH]c(=S)c2C#N)cc1` the activity increase over dofetilide control, less the hit threshold was 38% (active). With `COc1ccc(NC(=O)CSCC(=O)Oc2c(OC)cccc2OC)cc1` the activity increase over dofetilide control, less the hit threshold was -26%. `O=C(NC(=S)NNC(=O)[C@H]1C[C@@H]1c1ccccc1)c1cccc(F)c1` gave an activity increase over dofetilide control, less the hit threshold of -14%. `CC(C)[C@H](NC(=O)c1ccco1)C(=O)OCC(=O)Nc1cccc(F)c1` showed an activity increase over dofetilide control, less the hit threshold of -12%. `CC(C)CCNC(=O)CCc1nnc(Cc2c[nH]c3ccccc23)o1` was tested, and the activity increase over dofetilide control, less the hit threshold was -9%. `CCOC(=O)C1CCN(S(=O)(=O)c2cccc3nonc23)CC1` was tested, and the activity increase over dofetilide control, less the hit threshold was 2% (active). `CCOC(=O)C1=C(Cc2ccc(C)cc2)C(=O)c2ccccc2C1=O` was tested, and the activity increase over dofetilide control, less the hit threshold was 17% (active). In the case of `Cc1ccc(N=Nc2ccc(O)c3ncccc23)cc1`, the activity increase over dofetilide control, less the hit threshold is reported as 40% (active). `Cc1ccc([N+](=O)[O-])c2c1C(N1CC(C)OC(C)C1)C(C)(C)O2` (centres undefined) showed an activity increase over dofetilide control, less the hit threshold of -24%. `CC(C)COc1ccc(-c2nn(-c3ccccc3)cc2C(=O)Nc2nccs2)cc1` was tested, and the activity increase over dofetilide control, less the hit threshold was 20% (active). In the case of `COC(=O)Cc1[nH]n(-c2nc3ccccc3s2)c(=O)c1C(C)=Nc1ccc(C)cc1`, the activity increase over dofetilide control, less the hit threshold is reported as -1%. With `CCOc1cccc(/C=N/NC(=O)c2ccc3c(c2)OCCO3)c1O` the activity increase over dofetilide control, less the hit threshold was -10%. `COc1cccc2sc(Nc3nc(-c4ccccn4)cs3)nc12` showed an activity increase over dofetilide control, less the hit threshold of -19%. In the case of `CSc1nc(-c2ccccc2)[nH]c(=S)c1C(C)=O`, the activity increase over dofetilide control, less the hit threshold is reported as 61% (active). Molecule `COC(=O)CCn1[nH]c(=O)c2ccccc2c1=O` has an activity increase over dofetilide control, less the hit threshold of -2%. `COCCNC(=O)C1CC(=O)N(c2ccc(OC)cc2)C1c1ccc(OC)cc1` (centres undefined) showed an activity increase over dofetilide control, less the hit threshold of -24%. In the case of `COc1ccc(C(=O)CC(=O)C(=O)Nc2ccc(Cl)cc2)cc1`, the activity increase over dofetilide control, less the hit threshold is reported as 9% (active). Molecule `CC(C)CC(=O)Nc1ccc2c3c(cccc13)CC2` has an activity increase over dofetilide control, less the hit threshold of -3%. `Cc1nnc2ccc(-c3cccc(NC(=O)c4ccc(Cl)nc4)c3)nn12` was tested, and the activity increase over dofetilide control, less the hit threshold was -12%. `CCOc1ccc(Nc2ccc([N+](=O)[O-])c3nonc23)cc1` gave an activity increase over dofetilide control, less the hit threshold of -6%. With `O=C(CCNC(=O)C1CCN(S(=O)(=O)c2ccc(F)cc2)CC1)NCc1ccc(Cl)cc1` the activity increase over dofetilide control, less the hit threshold was -16%. `CCOCCCn1c(=S)[nH]c2cc(C(=O)NCCOC)ccc2c1=O` showed an activity increase over dofetilide control, less the hit threshold of -13%. `OC(COC(c1ccccc1)c1ccccc1)CN1CCCCC1` (centres undefined) gave an activity increase over dofetilide control, less the hit threshold of -18%. For `O=C(COc1ccc(Cl)cc1)NNC(=O)C(=O)NC1CCCCC1`, the activity increase over dofetilide control, less the hit threshold was -9%. Molecule `C/C(=N\NC(=S)Nc1cccc(C)c1)c1ccco1` has an activity increase over dofetilide control, less the hit threshold of -26%. Work on `CCC(=O)c1cc2c(C)cc(=O)oc2c(C)c1O` yielded an activity increase over dofetilide control, less the hit threshold of -13%. With `O=C(NC(=S)NCCc1ccc(Cl)cc1)c1ccco1` the activity increase over dofetilide control, less the hit threshold was -7%. `Cc1ccc(CNC(=O)CCc2ccc(S(=O)(=O)NCC(C)C)cc2)cc1` showed an activity increase over dofetilide control, less the hit threshold of -8%. For `O=C(NC(=S)Nc1ncc(Br)cc1Br)c1ccccc1`, the activity increase over dofetilide control, less the hit threshold was 11% (active). `Brc1ccc(Nc2nc(-c3cccnc3)cs2)cc1` gave an activity increase over dofetilide control, less the hit threshold of -12%. `COc1ccc(NC(=O)C2CCN(S(=O)(=O)c3cn(C)nc3C)CC2)cc1` was tested, and the activity increase over dofetilide control, less the hit threshold was -12%. `Cc1ccc2[nH]c3c(c2c1)CNCC3` gave an activity increase over dofetilide control, less the hit threshold of -15%. With `CSc1ccc(CNc2nc3ccccc3n3cnnc23)cc1` the activity increase over dofetilide control, less the hit threshold was -20%. With `Cc1ccc(NC(=O)C(=O)NNC(=O)c2cccs2)cc1` the activity increase over dofetilide control, less the hit threshold was 74% (active). For `COc1ccccc1N=Nc1ccc(O)c2ncccc12`, the activity increase over dofetilide control, less the hit threshold was 2% (active). Molecule `COc1ccc(C(=O)NC(=S)N(C)C2CCCCC2)cc1Br` has an activity increase over dofetilide control, less the hit threshold of -5%. `COc1ccc(CCNC(=O)c2ccc3c(c2)OCO3)cc1` showed an activity increase over dofetilide control, less the hit threshold of -16%. For `COc1ccc(N2CCN(C(=S)NC(=O)c3cccs3)CC2)c([N+](=O)[O-])c1`, the activity increase over dofetilide control, less the hit threshold was 1% (active). With `CCCCN1C(=O)/C(=C2/Sc3ccc(Cl)cc3N2CC)SC1=S` the activity increase over dofetilide control, less the hit threshold was 42% (active). `Cc1cc(SCC(=O)c2cccc([N+](=O)[O-])c2)nc(=O)[nH]1` showed an activity increase over dofetilide control, less the hit threshold of -9%. Molecule `Oc1c(N=Nc2ccccn2)ccc2ccccc12` has an activity increase over dofetilide control, less the hit threshold of -5%. For `O=C(CN(C(=O)CNS(=O)(=O)c1ccc(F)cc1)c1cccc(F)c1)NCC1CCCO1` (centres undefined), the activity increase over dofetilide control, less the hit threshold was -17%. For `COC(=O)c1sc(NC(=S)NC(=O)c2ccccc2F)nc1C`, the activity increase over dofetilide control, less the hit threshold was -3%. `C=CCn1c(O)c(N=NC(=S)Nc2ccc(OC)c(Cl)c2)c2ccccc21` was tested, and the activity increase over dofetilide control, less the hit threshold was 7% (active).

— PubChem BioAssay AID1835 (Johns Hopkins Ion Channel Center, 2009)
